Bioassay records: PubChem, National Center for Advancing Translational Sciences (NCATS)
Rows were chosen to be rich in hits. Some 7.4% of all compounds tested hit in one or more screens of this group.
Rab9 promoter act = activators of Rab9 promoter. Potency, µM (top dose mostly 9.22 µM), inactives show top-dose activation, negative = inhibition, actives largely listed as activators. Huh7 Rab9 promoter-luciferase reporter, luminescence, 24 h. 320,000 tested, 2.8% active. AID 485297; also: % of control where 0% means no effect; nearly all actives have a fitted effect of over 60% in size
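Huh7 reporter line, Rab9 promoter upstream of luciferase. Compound exposure 24 h at 37 °C in reduced-serum medium with 10% FBS. Read-out: luminescence.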
NPC1 prom act = activates the NPC1 promoter; 320,000 tested, 2.4% active; Potency, µM (top dose mostly 9.22 µM), for the others: at the highest dose activation, actives largely listed as activators; Huh7 NPC1 promoter luciferase reporter, 24 h; also: % of control where 0% means no effect; nearly all actives have a fitted effect of over 60% in size
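Stably transfected Huh7 (NPC1 promoter→luciferase), 1500 cells/well in Opti-MEM + 10% FBS, 2 h settle, then compound 24 h at 37 °C. Luminescence after 10 min with Amplite reagent.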
FLuc counter = inhibits or activates purified firefly luciferase, miR-21 counter-screen. Potency, µM (top dose mostly 57.5 µM), for inactives: at the highest dose activity change, negative = inhibition, usual class: inhibitors. 360,000 tested, 6.9% active. purified FLuc, Km substrates, luminescence inhibition. P08659;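 also: plate controls were vehicle for no effect and reference inhibitor for full effect; nearly all actives have a fitted effect of over 55% in size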
Target sequence (P08659 whole entry, looked up): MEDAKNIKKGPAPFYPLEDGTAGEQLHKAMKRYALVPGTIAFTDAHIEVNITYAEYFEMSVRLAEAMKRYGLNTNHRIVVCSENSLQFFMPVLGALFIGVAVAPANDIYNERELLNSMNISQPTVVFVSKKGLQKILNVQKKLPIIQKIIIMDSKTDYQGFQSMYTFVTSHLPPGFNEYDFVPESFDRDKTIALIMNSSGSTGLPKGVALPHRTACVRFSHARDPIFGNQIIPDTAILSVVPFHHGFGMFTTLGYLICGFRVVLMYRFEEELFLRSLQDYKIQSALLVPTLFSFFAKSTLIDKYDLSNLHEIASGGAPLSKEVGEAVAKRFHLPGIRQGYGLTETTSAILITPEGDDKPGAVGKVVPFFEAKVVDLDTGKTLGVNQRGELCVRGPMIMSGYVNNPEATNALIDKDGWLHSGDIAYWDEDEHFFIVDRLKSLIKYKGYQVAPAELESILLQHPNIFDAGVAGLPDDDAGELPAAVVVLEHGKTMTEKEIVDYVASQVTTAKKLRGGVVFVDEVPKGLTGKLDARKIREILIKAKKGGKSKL
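Purified P. pyralis luciferase (10nM final) with 10uM D-luciferin and 10uM ATP (Km levels) in 50mM Tris acetate pH 7.5, 10mM Mg acetate, 0.01% Tween-20, 0.05% BSA; qHTS 6-point titration, ~60 µM downward; luminescence read.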
ELG1 genotoxic = induces genotoxicity in HEK293T cells with luciferase-tagged ELG1. HEK293T ELG1-luciferase reporter, luminescence, 16 h. Potency, µM (titrated, usually from 46 µM), without a hit: at the highest dose activity change, positive = activation, usual class: activators. 330,000 tested, 1.3% active. AID 504466; also: % of control where 0% means no effect; nearly all actives have a fitted effect of over 60% in size
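DMSO vehicle served as control against compound-treated ELG1-luciferase HEK293T cells; exposure lasted 16 hr at 37 °C and 5% CO2, followed by ONE-Glo luminescence detection after 30 min.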
SMN2 splice up = increases expression of the SMN2 splice variant; HEK293 SMN2-luciferase splicing reporter, luminescence, 30-36 h; Potency, µM (titrated, usually from 46.1 µM), for the others: at the top dose activity change, positive = activation, usual class: activators; 210,000 tested, 2.8% active; AID 1458; also: % of control where 0% means no effect; nearly all actives have a fitted effect of over 55% in size
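qHTS luciferase splicing reporter: luminescence rises when SMN2 exon 7 is included in transfected HEK293 cells. Compound exposure lasted 30-36 h at 37C, with 4.5 mM final sodium butyrate as control, followed by a ONE-Glo read.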
An asterisk follows results filed as active; [ ] = remark or other dose. Calls follow the shape of the dose curve; as a rule, active = well fitted curve in the direction sought with a large enough effect; inconclusive = small, poorly fitted or top-dose-only effect, or another doubt; inactive = no such curve, though single readings can be large; an effect the other way counts as inactive or inconclusive. Potency is read from the fitted curve at half-maximal effect.

Results for O=c1c2c3c(sc2nc2sc(CN4CCOCC4)cn12)CCCC3 ?
Rab9 promoter act: inconclusive; NPC1 prom act: 4.5µM*; FLuc counter: -5%; ELG1 genotoxic: inconclusive; SMN2 splice up: inconclusive

How did O=C(Nc1nnc(-c2cc(Cl)ccc2Cl)o1)c1ccco1 do in these assays?
Rab9 promoter act: 19%; NPC1 prom act: 16%; FLuc counter: 6µM*; ELG1 genotoxic: inconclusive

Results for O=C(Cc1ccccc1[N+](=O)[O-])OCC(=O)c1c[nH]c2ccccc12 ?
Rab9 promoter act: inconclusive; NPC1 prom act: inconclusive; FLuc counter: 11µM*; ELG1 genotoxic: 13%

What do the screens show for `CSc1cccc(NC(=O)c2ccccn2)c1`?
Rab9 promoter act: 4µM*; NPC1 prom act: inconclusive; FLuc counter: 11µM*; ELG1 genotoxic: inconclusive; SMN2 splice up: inconclusive

What do the screens show for `COc1cc(/C=N\NC(=O)c2sc(N)nc2C)cc(OC)c1OC`?
Rab9 promoter act: 12%; NPC1 prom act: 0%; FLuc counter: 15µM*; ELG1 genotoxic: 7%; SMN2 splice up: 10%

How did OC[C@H](S)CS do in these assays?
SMN2 splice up: -2%[9.22 µM]

Results for CCCC(C)c1nnc(NC(=O)C2CCCO2)s1 (centres undefined) ?
Rab9 promoter act: 16%; NPC1 prom act: 10%; FLuc counter: -7%; ELG1 genotoxic: inconclusive; SMN2 splice up: inconclusive

What do the screens show for `COc1ccc(Nc2oc(-c3ccc(Cl)cc3)nc2C#N)cc1`?
Rab9 promoter act: inconclusive; NPC1 prom act: inconclusive; FLuc counter: 2.7µM*; ELG1 genotoxic: inconclusive; SMN2 splice up: 14µM*

Results for COc1ccc(C(=O)Nc2ccc(N3CCN(C)CC3)cc2)cc1OC ?
Rab9 promoter act: inconclusive; NPC1 prom act: inconclusive; FLuc counter: 17µM*; ELG1 genotoxic: inconclusive

Results for O=C(NC1CCCCC1)c1cc2nc3c(c(C(F)(F)F)n2n1)CCCC3 ?
Rab9 promoter act: 3.5µM*; NPC1 prom act: inconclusive; FLuc counter: 24µM*; ELG1 genotoxic: inconclusive; SMN2 splice up: 35µM*

How did O=S(=O)(Nc1nc2cc3c(cc2nc1Cl)OCCO3)c1ccccc1 do in these assays?
Rab9 promoter act: -3%; NPC1 prom act: -1%; FLuc counter: inconclusive; ELG1 genotoxic: 0%; SMN2 splice up: 5%

How did COc1ccc(CN2CC[C@@H](N3CCOCC3)[C@H](O)C2)cc1F do in these assays?
Rab9 promoter act: 1%; NPC1 prom act: 2%; FLuc counter: 4%; ELG1 genotoxic: -1%

How did O=C(CNC(=O)c1cccs1)OCC(=O)c1ccc(Cl)cc1 do in these assays?
Rab9 promoter act: -5%; NPC1 prom act: -3%; FLuc counter: -7%; ELG1 genotoxic: 0%

What do the screens show for `CC(Oc1ccc(F)cc1)C(=O)NCC1(N(C)C)CCCCC1` (centres undefined)?
FLuc counter: -2%

Results for O=C(/C=C/c1cccc(Br)c1)NCc1ccncc1 ?
Rab9 promoter act: -5%; NPC1 prom act: 1%; FLuc counter: 3%; ELG1 genotoxic: 11%; SMN2 splice up: -6%

What do the screens show for `Cc1sc(NC(=O)c2ccco2)c(CN2CCN(c3ccc(F)cc3)CC2)c1C`?
Rab9 promoter act: 0%; NPC1 prom act: 0%; FLuc counter: inconclusive; ELG1 genotoxic: -3%; SMN2 splice up: -21%

What do the screens show for `CCn1c(CC(=O)Nc2ccc(OC)cc2)nnc1SCC(=O)N1CCOCC1`?
Rab9 promoter act: -4%; NPC1 prom act: 5%; FLuc counter: 0%; ELG1 genotoxic: 8%

Results for CN(C)/C=C/C(=O)c1ccc(-n2cccc2)cc1 ?
Rab9 promoter act: 2.8µM*; NPC1 prom act: 3.5µM*; FLuc counter: 11µM*; ELG1 genotoxic: inconclusive; SMN2 splice up: 13µM*

Results for O=C(COC(=O)c1ccc(Br)cc1)NCCc1ccccc1 ?
Rab9 promoter act: 1%; NPC1 prom act: 0%; FLuc counter: 3%; ELG1 genotoxic: -2%; SMN2 splice up: 6%

How did COc1ccc(/C=N/Nc2snc(SC)c2C#N)cc1OC do in these assays?
Rab9 promoter act: 2.8µM*; NPC1 prom act: 2.8µM*; FLuc counter: 2.1µM*; ELG1 genotoxic: 16%; SMN2 splice up: inconclusive

How did Cc1ccc(CSc2nnc(SCC(=O)N/N=C/c3ccccc3OCC(=O)O)s2)cc1 do in these assays?
Rab9 promoter act: -4%; NPC1 prom act: -2%; FLuc counter: 1.5µM*; ELG1 genotoxic: 0%

How did COc1cccc([C@@H]2Oc3ccc(Br)cc3C[C@H]2OC(=O)NCCc2ccc(OC)c(OC)c2)c1 do in these assays?
SMN2 splice up: -1%

How did CCN(CC)C(=O)C1CCCN(c2ncnc3c2cnn3-c2cccc(C)c2)C1 (centres undefined) do in these assays?
Rab9 promoter act: -7%; NPC1 prom act: -3%; FLuc counter: inconclusive; ELG1 genotoxic: inconclusive; SMN2 splice up: -18%

How did COc1cc(/C=C2\N=C3CCCCCN3C2=O)ccc1O do in these assays?
Rab9 promoter act: 16%; NPC1 prom act: 2%; FLuc counter: 17µM*; ELG1 genotoxic: inconclusive; SMN2 splice up: inconclusive

Results for Clc1ccc(Cn2nc(-c3ccccc3)nc2-c2ccccc2)cc1 ?
Rab9 promoter act: 23%; NPC1 prom act: 22%; FLuc counter: 15µM*; ELG1 genotoxic: 11%; SMN2 splice up: inconclusive

Results for COc1cccc(NC(=O)CSc2nnc(NC(=O)C3CC3)s2)c1 ?
Rab9 promoter act: 2%; NPC1 prom act: -2%; FLuc counter: -19%; ELG1 genotoxic: 0%

Results for Cn1cc(CNC(=O)c2ccc3nc(Cc4ccccc4F)oc3c2)cn1 ?
Rab9 promoter act: inconclusive; NPC1 prom act: 2.8µM*; FLuc counter: 24µM*; ELG1 genotoxic: inconclusive

What do the screens show for `Cc1cc(C)nc(Nc2n[nH]c(-c3ccccc3C)n2)n1`?
Rab9 promoter act: 1.8µM*; NPC1 prom act: 2µM*; FLuc counter: 9.5µM*; ELG1 genotoxic: 21µM*; SMN2 splice up: 11µM*

How did O=C(Nc1cccc(C(F)(F)F)c1)c1cc(-c2ccc3c(c2)OCCO3)on1 do in these assays?
FLuc counter: 1.5µM*

How did Cc1cc(C)nc(Nc2n[nH]c(-c3ccccc3Br)n2)n1 do in these assays?
Rab9 promoter act: inconclusive; NPC1 prom act: inconclusive; FLuc counter: 9.5µM*; ELG1 genotoxic: 18µM*; SMN2 splice up: 81%

Results for Cc1nn(C(C)C(=O)NCCCN2CCCCCC2)c(=O)c2c1sc1ccccc12 (centres undefined) ?
Rab9 promoter act: -3%; NPC1 prom act: -5%; FLuc counter: -1%; ELG1 genotoxic: 0%

How did CC(CO)(CO)Nc1ncnc2ccccc12 do in these assays?
SMN2 splice up: -22%[9.22 µM]

Results for Cc1cc(O)c(C)c2c1CC[C@H]1[C@H](C)C(=O)O[C@H]21 ?
SMN2 splice up: 0%
